This passage reports AC50 and outcome results from PubChem BioAssay (EPA / NIEHS).

One may read the AC50 as the midpoint of the concentration-response curve, whichever way the signal moves.

Results filed as inconclusive are left out. Calls of active or inactive are those of the source. How the source made its calls, unless noted: active means hit-call score of the fitted dose curve at least 0.9, where 1 is the maximum; inactive means score below 0.9.

The subject of one assay is TTR (gene 7276). Put plainly: CCTE_GLTED_hTTR_0.5uM: CCTE's human Transthyretin (hTTR) Inhibition Assay, with 0.5uM TTR, Great Lakes Toxicology and Ecology Division (GLTED) Lab (AID 2284320). In short, it runs like this: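 Probe (ANSA) displacement from 0.5 uM human transthyretin was followed by fluorescence (ex 380, em 475) after a 2 h incubation with chemical. Activity was scored as signal loss and fitted positively relative to DMSO.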

Assay [1] in a line: CCTE_Mundy_HCI_iCellGluta_NOG_NeuronCount: CCTE's Neurite Outgrowth Assay in iCellGluta cells for Neuron Count, Mundy Lab (AID 2284340; active means hit-call score of the fitted dose curve at least 0.9, where 1 is the maximum;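 further: cells fixed about 48 h after compound addition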). The essentials:
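Neuron count read by automated high-content imaging of Hoechst 33342 and betaIII-tubulin/Alexa Fluor-488 labelling in human iPSC glutamatergic neurons. Activity fitted relative to DMSO.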

Assay [2] is described as follows: CCTE_Mundy_HCI_iCellGluta_NOG_NeuriteCount: CCTE's Neurite Outgrowth Assay in iCellGluta cells for Neurite Count, Mundy Lab (AID 2284342; active means hit-call score of the fitted dose curve at least 0.9, where 1 is the maximum;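 further: chemical exposure about 48 hours starting 2 hours after plating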).
In the next assay the test system is SERPINA7 (gene 6906). Description: CCTE_GLTED_hTBG: CCTE's human Thyroxine-binding Globulin (TBG) Inhibition Assay, Great Lakes Toxicology and Ecology Division (GLTED) Lab (AID 2284343; active means hit-call score of the fitted dose curve at least 0.9, where 1 is the maximum;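 further: active chemicals lower fluorescence versus DMSO baseline by displacing probe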). In short, it runs like this:
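Steps: combine TBG with chemical; incubate 2 hours so that disruptors release ANSA; record fluorescence (380 ex, 475 em). Loss of signal was fitted against DMSO controls.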

A short description of assay [3]: Tanguay_ZF_120hpf_MO24: Oregon State University Tanguay Lab 24 Hour Post-fertilization zebrafish Assay for Mortality (AID 2284389). The essentials: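 Embryo death at 24 hpf was recorded as present or absent in Tropical 5D zebrafish, dechorionated at 4 hpf and dosed statically from 6 hpf (28C, 0.64% DMSO); 5 uM trimethyltin chloride served as positive control.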
A short description of assay [4]: Tanguay_ZF_120hpf_DP24: Oregon State University Tanguay Lab 24 Hour Post-fertilization zebrafish Assay for Delayed Development (AID 2284390). The essentials:
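Scored at 24 hpf as a binary present/absent call of delayed development by brightfield, with dead embryos not assessed. Embryos (5D wild type, chorion removed with pronase at 4 hpf) dosed statically from 6 hpf at 28 C in 0.64% DMSO.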

A short description of assay [5]: Tanguay_ZF_120hpf_CRAN: Oregon State University Tanguay Lab 120 Hour Post-fertilization zebrafish Assay for Craniofacial Malformation (AID 2284397). The essentials: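 Scoring of craniofacial malformation as a binary endpoint was done at 120 hpf by brightfield microscopy and was not done in dead embryos. Exposure was static, starting at 6 hpf, in dechorionated wild-type embryos held singly at 28C with 0.64% DMSO final.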

Assay [6] in a line: Tanguay_ZF_120hpf_AXIS: Oregon State University Tanguay Lab 120 Hour Post-fertilization zebrafish Assay for Axial Malformation (AID 2284398). The essentials:
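Scoring was binary (present or absent) for body-axis defects, judged by brightfield imaging at 120 hpf in surviving larvae. Exposure was static at 28C from 6 hpf in chorion-free 5D wild-type embryos, with 0.64% DMSO vehicle.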

Assay [7] is described as follows: Tanguay_ZF_120hpf_MORT: Oregon State University Tanguay Lab 120 Hour Post-fertilization zebrafish Assay for Mortality (AID 2284399). The essentials:
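Mortality, recorded present/absent via brightfield imaging at 24 and 120 hpf, in 5D zebrafish embryos exposed statically from 6 hpf after pronase chorion removal. Exposure at 28C, 0.64% DMSO vehicle, DMSO baseline.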

Assay [8] in a line: Tanguay_ZF_120hpf_TCHR: Oregon State University Tanguay Lab 120 Hour Post-fertilization zebrafish Assay for Touch Responsive (AID 2284403). The essentials: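 Binary touch-response calls are made at 120 hpf in 5D wild-type zebrafish larvae. These larvae were dechorionated with pronase and exposed singly from 6 hpf in sealed, dark plates at 28 °C with 0.64% DMSO final; dead embryos are excluded.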

Assay [9] is described as follows: Tanguay_ZF_120hpf_ANY: Oregon State University Tanguay Lab 120 Hour Post-fertilization zebrafish Assay for Any Mortality and Malformation (AID 2284404). The essentials:
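Dechorionated Tropical 5D wild-type embryos, one per well from 6 hpf, static exposure in sealed, dark plates at 28C until 120 hpf, 0.64% DMSO final. Brightfield scoring of mortality and malformations as binary presence/absence, pooling 13 morphology endpoints.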

Assay [10] in a line: CCTE_Padilla_ZF_Score.Craniofacial: CCTE's 144 Hour Post-fertilization zebrafish Assay Score for Craniofacial Malformation, Padilla Lab (AID 2284405). The essentials: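 Craniofacial defects were scored at 6 dpf by two blinded observers using stereomicroscopy. Exposure of wild-type embryos began at 6–8 hpf in sealed wells of 10% Hanks' solution at 26C, with chemical removed by rinsing at 5 dpf.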

Assay [11] in a line: CCTE_Padilla_ZF_Score.Edema: CCTE's 144 Hour Post-fertilization zebrafish Assay Score for Edema Malformation, Padilla Lab (AID 2284406). The essentials:
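Edema scored at 6 dpf by two blinded observers under a stereo microscope, in single outbred wild-type larvae exposed from 6-8 hpf in sealed wells (Hanks', 26C, 14:10 h light) and chemical-free after a 5 dpf rinse.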

Assay [12] is described as follows: CCTE_Padilla_ZF_Score.Spine: CCTE's 144 Hour Post-fertilization zebrafish Assay Score for Spine Malformation, Padilla Lab (AID 2284407). In short, it runs like this:
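Spine malformation scored at 6 dpf by two independent blinded observers under stereomicroscope, after static sealed exposure from 6–8 hpf at 26C in Hanks' solution with rinse on 5 dpf. Positive-direction fit against DMSO control.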

Assay [13] is described as follows: CCTE_Deisenroth_5AR_NBTE_acceptor: CCTE's 5alpha-reductase NanoBRET Target Engagement Assay - Autofluorescence Screen, Deisenroth Lab (AID 2284321).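 Further: compound fluorescence in the acceptor channel under 460 nm excitation flags autofluorescence artifacts.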 The conditions noted are these: actives raise or lower the signal. In short, it runs like this:
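HEK293T cell-based NanoBRET assay read 5 h after dosing; this acceptor channel serves as an autofluorescence artifact screen. Chemicals at nominal 100 uM were scanned in three independent runs (n=3), excitation 460 nm. Fitting was bidirectional versus DMSO baseline.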
(In general: In BRET a luciferase serves as donor, and the signal depends on an acceptor being close.)

The next assay relates to SRD5A2 (gene 6716). Description: CCTE_Deisenroth_5AR_NBTE_ratio: CCTE's 5alpha-reductase NanoBRET Target Engagement Assay - Ratio, Deisenroth Lab (AID 2284322). The conditions noted are these: actives raise or lower the signal. In short, it runs like this:
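SRD5A2-NanoLuc HEK293T; cmpd 10 nM-29.9 uM, 3 h preinc + testosterone tracer 2 h; NanoBRET ratio 650/460; bidirectional fit vs DMSO.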

Assay [14] is described as follows: Tanguay_ZF_120hpf_BRN: Oregon State University Tanguay Lab 120 Hour Post-fertilization zebrafish Assay for Brain Region Malformation (AID 2284402). The essentials: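 Binary brightfield scoring of brain malformation at 120 hpf in 5D wild-type larvae, chorion removed with pronase at 4 hpf. Static exposure began at 6 hpf, 28C, sealed plates, DMSO 0.64% (vol/vol) as vehicle baseline.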

With `FC(F)(F)C(F)(F)C(F)(F)C(F)(F)CCI`, the AC50 in the assay with TTR (gene 7276) is 75 µM (active); in the assay with SERPINA7 (gene 6906), 46.7 µM (active). The outcome in [1], in assay [2], in assay [3], in [4], in [5] and in assay [6] was inactive. Moreover, the compound was classed as inactive in [7], in [8], in assay [9], in [10], in assay [11] and in assay [12].
For the compound `O=C(OCCOCCOCCOC(=O)c1ccccc1)c1ccccc1`, the compound was classed as inactive (in assay [13]; with SRD5A2 (gene 6716)).
As for `FC(F)(F)C(F)(F)C(F)(F)C(F)(F)C(F)(F)C(F)(F)C(F)(F)I`, the compound was classed as inactive in [3], in assay [4], in assay [5], in assay [6], in [7] and in assay [8]. Moreover, the compound was called inactive in [9], in assay [10] and in [12]. Besides, the AC50 in [11] is 10.2 µM (active).
On to `OCCCC(F)(F)C(F)(F)C(F)(F)F`, for which the outcome in assay [3], in [4], in assay [5], in [6], in assay [7] and in [8] was inactive. Besides, the result in assay [9], in [10], in assay [11] and in [12] was inactive.
As to `O=C(O)C(F)(F)C(F)(F)F`, the result in [3], in assay [4], in [5], in assay [6], in assay [7] and in [8] was inactive. The call in assay [9], in assay [10], in [11] and in assay [12] was inactive.
Regarding `CCCCCCCCC(F)(F)C(F)(F)C(F)(F)C(F)(F)C(F)(F)C(F)(F)F`, the outcome in assay [3], in assay [4], in assay [5], in assay [6], in assay [7] and in assay [8] was inactive. Besides, the result in [9], in assay [10], in [11] and in assay [12] was inactive.
On to `CCO[Si](CCC(F)(F)C(F)(F)C(F)(F)C(F)(F)C(F)(F)C(F)(F)F)(OCC)OCC`, for which the compound was called inactive in assay [3], in [4], in assay [5], in assay [6], in assay [7] and in assay [14]. The compound was called inactive in [8], in assay [9], in assay [10], in assay [11] and in [12].
Take `O=S(=O)(OCC(F)F)C(F)(F)F`: the outcome in assay [3], in assay [4], in assay [5], in assay [6], in [7] and in assay [14] was inactive. Moreover, the compound was called inactive in [8], in assay [9], in assay [10], in [11] and in [12].
For `FC(F)(F)C(F)(F)C(F)(F)C(F)(F)C(F)(F)C(F)(F)C(F)(F)Br`, the call in assay [3], in assay [4], in assay [5], in assay [6], in assay [7] and in assay [8] was inactive. For the same compound, the result in assay [9], in assay [10], in assay [11] and in assay [12] was inactive.
